The supplement of paper PMC9694430
Values joined by “and” are separate entries in the source; they are usually repeats but may differ in a detail not shown here. Equal entries are not always repeated. Structures can show the parent of a compound that is named as a salt.

The molecules below were run on LOC_OS01G01410-cb001 (assay: thermal shift delta Tm vs DMSO control; higher = stronger stabilization (binding)). Details: 12.5 µM; protein concentration 2 µM.
Method in brief: (§1)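 Heating from 25°C to 95°C at 0.05°C/s, fluorescence was recorded for 19.5 μl wells of 2 μM E. coli-expressed, purified rice kinase domain in 100 mM potassium phosphate pH 7.5, 150 mM NaCl, 10% glycerol and 5 × SYPRO Orange with compound in DMSO. Boltzmann fits gave melting temperatures for this differential scanning fluorimetry assay. The shift reported is the mean of three replicates against the DMSO-only protein.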
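Note: purified Escherichia coli-expressed rice kinase domain construct.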

SMILES	thermal shift delta Tm
C[C@H](CN(C)C)Oc1nc(Nc2cc3cccc(Cl)c3cn2)cnc1C#N	0.28 °C
CN1c2ccccc2C(=O)Nc2cnc(Nc3ccc(N4CCC(O)CC4)cc3)nc21	0.94 °C
CCNc1nc(Nc2cc(F)c(C(=O)N3CCOCC3)cc2OC)ncc1C(F)(F)F	0.11 °C
COc1cc2ncnc(Nc3ccc(Oc4ccccc4)cc3C)c2cc1OC	0.68 °C
O=C1NC(=O)/C(=C/c2cccc(C(F)(F)F)c2)S1	-0.06 °C
COc1ccc(C(=O)Nc2sc3c(c2C(N)=O)CCCC3)cc1OC	0.61 °C
C#Cc1cccc(Nc2ncnc3cc(OCCOC)c(OCCO)cc23)c1	1.63 °C
FC(F)(F)c1ccc(/C=C/c2nc(COc3ccc(CCCCn4ccnn4)cc3)co2)cc1 [Mubritinib (TAK 165)]	0.34 °C
CNC(=O)Nc1ccc(-c2nc(N3CC4CCC(C3)O4)c3cnn(C4CCC5(CC4)OCCO5)c3n2)cc1	0.49 °C
CC(C)(C)NS(=O)(=O)c1cncc(-c2cc(F)c3nc(N)nn3c2)c1	0.2 °C
C[C@@H]1CN(CC(=O)Nc2ccc3c(c2)Cc2cccc(-c4cc(=O)cc(N5CCOCC5)o4)c2S3)C[C@H](C)O1	0.15 °C
COCCOc1ccc2c(c1)ncn2-c1ccc2cccc(N3CCC(N)CC3)c2n1	0.39 °C
Cc1ccc(NC(=O)c2ccc(CN3CCN(C)CC3)cc2)cc1Nc1nc(-c2cccnc2)cs1 [Masitinib (AB1010)]	1.11 °C
Cn1cc(-c2cnn3c(N)c(Br)c([C@@H]4CCCNC4)nc23)cn1	0.38 °C
COc1ccc(-c2cc3c(C)nc(N)nc3n([C@H]3CC[C@H](OCCO)CC3)c2=O)cn1	0.74 °C
Cc1ccc(S(=O)(=O)/C=C/C#N)cc1	-0.23 °C
CCCS(=O)(=O)Nc1ccc(F)c(C(=O)c2c[nH]c3ncc(-c4ccc(Cl)cc4)cc23)c1F [Vemurafenib (PLX4032, RG7204)]	3.81 °C
C[C@@H](N)c1ccc(C(=O)Nc2ccnc3[nH]ccc23)cc1	0.24 °C
O=C(NC1CCNCC1)c1n[nH]cc1NC(=O)c1c(Cl)cccc1Cl	0.79 °C and -0.04 °C

SMILES	thermal shift delta Tm
NCC(=O)Nc1ccc(-n2nc(C(F)(F)F)cc2-c2ccc3c(ccc4ccccc43)c2)cc1	1.11 °C
CCn1c(-c2nonc2N)nc2cnc(Oc3cccc(NC(=O)c4ccc(OCCN5CCOCC5)cc4)c3)cc21	0.15 °C
COc1cc2c3cc1Oc1c(OC)c(OC)cc4c1[C@@H](Cc1ccc(O)c(c1)Oc1ccc(cc1)C[C@@H]3N(C)CC2)N(C)CC4 [Berbamine (dihydrochloride)]	-0.04 °C
COc1cc2ncc(-c3ccccc3)nc2cc1OC [Tyrphostin AG 1296]	2.03 °C
C[C@H]1CNCCCN1S(=O)(=O)c1cccc2cncc(F)c12 [Ripasudil (K-115) hydrochloride dihydrate]	0.29 °C
N#Cc1c(NC(=O)c2cccc3ccccc23)sc2c1CCCC2 [JNK Inhibitor IX]	0.03 °C
CC(C)N(CCC(=O)c1ccc2ccccc2c1)Cc1ccccc1	-0.06 °C
COC(=O)c1ccc2c(c1)NC(=O)/C2=C(\Nc1ccc(N(C)C(=O)CN2CCN(C)CC2)cc1)c1ccccc1 [Nintedanib (BIBF 1120)]	2.25 °C
Nc1ccc(-c2ccc3ncc4ccc(=O)n(-c5cccc(C(F)(F)F)c5)c4c3c2)cn1 [Torin 2]	1.14 °C
COc1ccc2c(Oc3ccc(NC(=O)c4c(C)n(CC(C)(C)O)n(-c5ccccc5)c4=O)nc3)ccnc2c1	0.36 °C
COc1ncc(-c2ccc3nccc(-c4ccnnc4)c3c2)cc1NS(=O)(=O)c1ccc(F)cc1F	1.94 °C
Cc1c[nH]c(/C=C2\C(=O)Nc3ccccc32)c1CCC(=O)O	1.48 °C
Cc1cc(Nc2cc(Cl)nc(Oc3ccc([N+](=O)[O-])cc3)n2)n[nH]1 [Autophinib]	2.53 °C
O=C(c1ccc(/C=C/c2n[nH]c3ccccc23)cc1)N1CCNCC1	5.18 °C
COc1ccc(CNC(=O)Nc2ncc([N+](=O)[O-])s2)cc1	0.9 °C
Cc1cc2c(F)c(Oc3ncnn4cc(OC[C@@H](C)O)c(C)c34)ccc2[nH]1	1.69 °C
C=CC(=O)Nc1cccc(Oc2nc(Nc3ccc(N4CCN(C)CC4)cc3)nc3ccsc23)c1	2.67 °C
O=c1cc(N2CCOCC2)oc2c(-c3ccc4c(c3)OCCO4)csc12	0.37 °C
c1nc2c(NC3CCCCC3)nc(Nc3ccc(N4CCOCC4)cc3)nc2[nH]1 [Reversine]	5.03 °C

Each molecule was assayed on LOC_OS01G02750-cb003 in the same assay as above. Details: 12.5 µM; protein concentration 2 µM.
Method in brief: as §1

SMILES	thermal shift delta Tm
C[C@H](CN(C)C)Oc1nc(Nc2cc3cccc(Cl)c3cn2)cnc1C#N	1.3 °C
CN1c2ccccc2C(=O)Nc2cnc(Nc3ccc(N4CCC(O)CC4)cc3)nc21	1.24 °C
CCNc1nc(Nc2cc(F)c(C(=O)N3CCOCC3)cc2OC)ncc1C(F)(F)F	0.63 °C
COc1cc2ncnc(Nc3ccc(Oc4ccccc4)cc3C)c2cc1OC	0.9 °C
O=C1NC(=O)/C(=C/c2cccc(C(F)(F)F)c2)S1	0.14 °C
COc1ccc(C(=O)Nc2sc3c(c2C(N)=O)CCCC3)cc1OC	0.58 °C
C#Cc1cccc(Nc2ncnc3cc(OCCOC)c(OCCO)cc23)c1	0.85 °C
FC(F)(F)c1ccc(/C=C/c2nc(COc3ccc(CCCCn4ccnn4)cc3)co2)cc1 [Mubritinib (TAK 165)]	-0.49 °C
CNC(=O)Nc1ccc(-c2nc(N3CC4CCC(C3)O4)c3cnn(C4CCC5(CC4)OCCO5)c3n2)cc1	1.08 °C
CC(C)(C)NS(=O)(=O)c1cncc(-c2cc(F)c3nc(N)nn3c2)c1	0.93 °C
C[C@@H]1CN(CC(=O)Nc2ccc3c(c2)Cc2cccc(-c4cc(=O)cc(N5CCOCC5)o4)c2S3)C[C@H](C)O1	1.53 °C
COCCOc1ccc2c(c1)ncn2-c1ccc2cccc(N3CCC(N)CC3)c2n1	7.25 °C
Cc1ccc(NC(=O)c2ccc(CN3CCN(C)CC3)cc2)cc1Nc1nc(-c2cccnc2)cs1 [Masitinib (AB1010)]	0.48 °C
Cn1cc(-c2cnn3c(N)c(Br)c([C@@H]4CCCNC4)nc23)cn1	0.39 °C
COc1ccc(-c2cc3c(C)nc(N)nc3n([C@H]3CC[C@H](OCCO)CC3)c2=O)cn1	0.7 °C
Cc1ccc(S(=O)(=O)/C=C/C#N)cc1	-1.35 °C
CCCS(=O)(=O)Nc1ccc(F)c(C(=O)c2c[nH]c3ncc(-c4ccc(Cl)cc4)cc23)c1F [Vemurafenib (PLX4032, RG7204)]	7.84 °C
C[C@@H](N)c1ccc(C(=O)Nc2ccnc3[nH]ccc23)cc1	1.16 °C
O=C(NC1CCNCC1)c1n[nH]cc1NC(=O)c1c(Cl)cccc1Cl	0.32 °C and 1.46 °C

SMILES	thermal shift delta Tm
NCC(=O)Nc1ccc(-n2nc(C(F)(F)F)cc2-c2ccc3c(ccc4ccccc43)c2)cc1	6.14 °C
CCn1c(-c2nonc2N)nc2cnc(Oc3cccc(NC(=O)c4ccc(OCCN5CCOCC5)cc4)c3)cc21	1.24 °C
COc1cc2c3cc1Oc1c(OC)c(OC)cc4c1[C@@H](Cc1ccc(O)c(c1)Oc1ccc(cc1)C[C@@H]3N(C)CC2)N(C)CC4 [Berbamine (dihydrochloride)]	0.3 °C
COc1cc2ncc(-c3ccccc3)nc2cc1OC [Tyrphostin AG 1296]	1.6 °C
C[C@H]1CNCCCN1S(=O)(=O)c1cccc2cncc(F)c12 [Ripasudil (K-115) hydrochloride dihydrate]	1.34 °C
N#Cc1c(NC(=O)c2cccc3ccccc23)sc2c1CCCC2 [JNK Inhibitor IX]	1.54 °C
CC(C)N(CCC(=O)c1ccc2ccccc2c1)Cc1ccccc1	-5.16 °C
COC(=O)c1ccc2c(c1)NC(=O)/C2=C(\Nc1ccc(N(C)C(=O)CN2CCN(C)CC2)cc1)c1ccccc1 [Nintedanib (BIBF 1120)]	-0.82 °C
Nc1ccc(-c2ccc3ncc4ccc(=O)n(-c5cccc(C(F)(F)F)c5)c4c3c2)cn1 [Torin 2]	1.23 °C
COc1ccc2c(Oc3ccc(NC(=O)c4c(C)n(CC(C)(C)O)n(-c5ccccc5)c4=O)nc3)ccnc2c1	1.62 °C
COc1ncc(-c2ccc3nccc(-c4ccnnc4)c3c2)cc1NS(=O)(=O)c1ccc(F)cc1F	1.21 °C
Cc1c[nH]c(/C=C2\C(=O)Nc3ccccc32)c1CCC(=O)O	0.9 °C
Cc1cc(Nc2cc(Cl)nc(Oc3ccc([N+](=O)[O-])cc3)n2)n[nH]1 [Autophinib]	3.49 °C
O=C(c1ccc(/C=C/c2n[nH]c3ccccc23)cc1)N1CCNCC1	3.06 °C
COc1ccc(CNC(=O)Nc2ncc([N+](=O)[O-])s2)cc1	0.85 °C
Cc1cc2c(F)c(Oc3ncnn4cc(OC[C@@H](C)O)c(C)c34)ccc2[nH]1	0.24 °C
C=CC(=O)Nc1cccc(Oc2nc(Nc3ccc(N4CCN(C)CC4)cc3)nc3ccsc23)c1	1.02 °C
O=c1cc(N2CCOCC2)oc2c(-c3ccc4c(c3)OCCO4)csc12	2.36 °C
c1nc2c(NC3CCCCC3)nc(Nc3ccc(N4CCOCC4)cc3)nc2[nH]1 [Reversine]	0.7 °C
